The record followed here is PubChem BioAssay.

Active and inactive are the calls of the source.

Test [1] can be described thus: binders of probe aFSTL3 on microarray, primary screen, stem cell growth factor project, biochemical, small-molecule microarray, fluorescence 635/667 (AID 1064).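 Further: measures binding of the biotinylated anti-FSTL3 antibody to printed compounds.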 The conditions noted are these: higher = more signal.
Test [2] is described as follows: binders from COS7 lysate, DM2A8 probe, primary screen, torsin A project, cell lysate, small-molecule microarray, fluorescence 635/667 (AID 1065). The conditions noted are these: higher = more signal, COS7 lysate expressing mutant human TOR1A.
The nature of test [3]: binders of probe aFGF2 on microarray, primary screen, stem cell growth factor project, biochemical, small-molecule microarray, fluorescence 635/667 (AID 1067).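 Further: measures binding of biotinylated aFGF2 protein to printed compounds on slides; z-score merges feature fluorescence and signal-to-noise across triplicate slides.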 Particulars: higher = more signal.
Test [4] is described as follows: binders of probe aFGF10 on microarray, primary screen, stem cell growth factor project, biochemical, small-molecule microarray, fluorescence 635/667 (AID 1071).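 Further: score merges 667 nm spot intensity and signal to noise from triplicate slides.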 Particulars: higher = more signal.
The target in test [5] is Neurogenic locus notch homolog protein 2 (Homo sapiens) (UniProt Q04721). Put plainly: Notch2 binders on small-molecule microarrays, primary screen, biochemical, small-molecule microarray, 635 nm fluorescence, stem cell growth factors (AID 1073). The conditions noted are these: Notch2 binding, higher = more signal.
The target in test [6] is Pro-neuregulin-1, membrane-bound isoform (Homo sapiens) (UniProt Q02297). Put plainly: NRG1 binders on small-molecule microarrays, primary screen, psychiatric disease protein project, biochemical, small-molecule microarray, fluorescence 635/667 (AID 1075).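 Further: score combines 667 nm spot fluorescence with signal to noise.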 The conditions noted are these: NRG1 binding, 635 nm fluorescence, higher = more signal.
In test [7] the test system is Neuregulin-1 EGF-like domain. Put plainly: binders of neuregulin-1 EGF-like domain, primary screen, biochemical, small-molecule microarray, 635 nm fluorescence (AID 1081).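 Further: binding of the protein to compounds printed on small-molecule microarray slides.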 Particulars: small-molecule microarray binding, higher = more signal.
Test [8] is described as follows: FRG1 promoter luciferase signal modulators, primary screen, FRG1 inhibition for FSHD, cell-based, C2C12 myotubes, firefly/Renilla luciferase, luminescence (AID 1084). The conditions noted are these: higher = more signal, called active from +8 up or from −8 down.
A short description of test [9]: binders of probe aFST on microarray, primary screen, stem cell growth factor project, biochemical, small-molecule microarray, fluorescence 635/667 (AID 1086).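 Further: score merges 667 nm fluorescence with signal-to-noise of each printed compound spot.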 Particulars: higher = more signal.
A short description of test [10]: binders of probe aHhip on microarray, primary screen, stem cell growth factor project, biochemical, small-molecule microarray, fluorescence 635/667 (AID 1087).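 Further: score merges spot fluorescence at 667nm with spot signal to noise ratio.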 The conditions noted are these: higher = more signal.

Sequence of Pro-neuregulin-1, membrane-bound isoform (Homo sapiens) (Q02297 whole entry, looked up, the tested form may be a part, canonical isoform): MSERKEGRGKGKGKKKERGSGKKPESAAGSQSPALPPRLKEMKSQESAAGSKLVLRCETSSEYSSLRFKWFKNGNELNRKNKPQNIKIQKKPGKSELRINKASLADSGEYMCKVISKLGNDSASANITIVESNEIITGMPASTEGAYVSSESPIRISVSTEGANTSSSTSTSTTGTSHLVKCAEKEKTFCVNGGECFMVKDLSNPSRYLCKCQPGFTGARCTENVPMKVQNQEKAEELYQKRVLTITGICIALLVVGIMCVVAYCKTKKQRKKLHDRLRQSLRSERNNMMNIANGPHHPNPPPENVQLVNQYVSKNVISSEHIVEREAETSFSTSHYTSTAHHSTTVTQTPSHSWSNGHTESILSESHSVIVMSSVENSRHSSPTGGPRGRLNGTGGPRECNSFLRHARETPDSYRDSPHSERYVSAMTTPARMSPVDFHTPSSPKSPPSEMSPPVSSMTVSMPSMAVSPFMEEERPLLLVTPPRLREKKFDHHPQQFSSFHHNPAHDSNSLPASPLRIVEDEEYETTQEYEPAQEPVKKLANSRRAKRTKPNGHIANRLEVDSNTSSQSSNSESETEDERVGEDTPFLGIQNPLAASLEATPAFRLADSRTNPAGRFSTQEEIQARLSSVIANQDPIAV
Sequence of Neurogenic locus notch homolog protein 2 (Homo sapiens) (Q04721 whole entry, looked up, canonical isoform): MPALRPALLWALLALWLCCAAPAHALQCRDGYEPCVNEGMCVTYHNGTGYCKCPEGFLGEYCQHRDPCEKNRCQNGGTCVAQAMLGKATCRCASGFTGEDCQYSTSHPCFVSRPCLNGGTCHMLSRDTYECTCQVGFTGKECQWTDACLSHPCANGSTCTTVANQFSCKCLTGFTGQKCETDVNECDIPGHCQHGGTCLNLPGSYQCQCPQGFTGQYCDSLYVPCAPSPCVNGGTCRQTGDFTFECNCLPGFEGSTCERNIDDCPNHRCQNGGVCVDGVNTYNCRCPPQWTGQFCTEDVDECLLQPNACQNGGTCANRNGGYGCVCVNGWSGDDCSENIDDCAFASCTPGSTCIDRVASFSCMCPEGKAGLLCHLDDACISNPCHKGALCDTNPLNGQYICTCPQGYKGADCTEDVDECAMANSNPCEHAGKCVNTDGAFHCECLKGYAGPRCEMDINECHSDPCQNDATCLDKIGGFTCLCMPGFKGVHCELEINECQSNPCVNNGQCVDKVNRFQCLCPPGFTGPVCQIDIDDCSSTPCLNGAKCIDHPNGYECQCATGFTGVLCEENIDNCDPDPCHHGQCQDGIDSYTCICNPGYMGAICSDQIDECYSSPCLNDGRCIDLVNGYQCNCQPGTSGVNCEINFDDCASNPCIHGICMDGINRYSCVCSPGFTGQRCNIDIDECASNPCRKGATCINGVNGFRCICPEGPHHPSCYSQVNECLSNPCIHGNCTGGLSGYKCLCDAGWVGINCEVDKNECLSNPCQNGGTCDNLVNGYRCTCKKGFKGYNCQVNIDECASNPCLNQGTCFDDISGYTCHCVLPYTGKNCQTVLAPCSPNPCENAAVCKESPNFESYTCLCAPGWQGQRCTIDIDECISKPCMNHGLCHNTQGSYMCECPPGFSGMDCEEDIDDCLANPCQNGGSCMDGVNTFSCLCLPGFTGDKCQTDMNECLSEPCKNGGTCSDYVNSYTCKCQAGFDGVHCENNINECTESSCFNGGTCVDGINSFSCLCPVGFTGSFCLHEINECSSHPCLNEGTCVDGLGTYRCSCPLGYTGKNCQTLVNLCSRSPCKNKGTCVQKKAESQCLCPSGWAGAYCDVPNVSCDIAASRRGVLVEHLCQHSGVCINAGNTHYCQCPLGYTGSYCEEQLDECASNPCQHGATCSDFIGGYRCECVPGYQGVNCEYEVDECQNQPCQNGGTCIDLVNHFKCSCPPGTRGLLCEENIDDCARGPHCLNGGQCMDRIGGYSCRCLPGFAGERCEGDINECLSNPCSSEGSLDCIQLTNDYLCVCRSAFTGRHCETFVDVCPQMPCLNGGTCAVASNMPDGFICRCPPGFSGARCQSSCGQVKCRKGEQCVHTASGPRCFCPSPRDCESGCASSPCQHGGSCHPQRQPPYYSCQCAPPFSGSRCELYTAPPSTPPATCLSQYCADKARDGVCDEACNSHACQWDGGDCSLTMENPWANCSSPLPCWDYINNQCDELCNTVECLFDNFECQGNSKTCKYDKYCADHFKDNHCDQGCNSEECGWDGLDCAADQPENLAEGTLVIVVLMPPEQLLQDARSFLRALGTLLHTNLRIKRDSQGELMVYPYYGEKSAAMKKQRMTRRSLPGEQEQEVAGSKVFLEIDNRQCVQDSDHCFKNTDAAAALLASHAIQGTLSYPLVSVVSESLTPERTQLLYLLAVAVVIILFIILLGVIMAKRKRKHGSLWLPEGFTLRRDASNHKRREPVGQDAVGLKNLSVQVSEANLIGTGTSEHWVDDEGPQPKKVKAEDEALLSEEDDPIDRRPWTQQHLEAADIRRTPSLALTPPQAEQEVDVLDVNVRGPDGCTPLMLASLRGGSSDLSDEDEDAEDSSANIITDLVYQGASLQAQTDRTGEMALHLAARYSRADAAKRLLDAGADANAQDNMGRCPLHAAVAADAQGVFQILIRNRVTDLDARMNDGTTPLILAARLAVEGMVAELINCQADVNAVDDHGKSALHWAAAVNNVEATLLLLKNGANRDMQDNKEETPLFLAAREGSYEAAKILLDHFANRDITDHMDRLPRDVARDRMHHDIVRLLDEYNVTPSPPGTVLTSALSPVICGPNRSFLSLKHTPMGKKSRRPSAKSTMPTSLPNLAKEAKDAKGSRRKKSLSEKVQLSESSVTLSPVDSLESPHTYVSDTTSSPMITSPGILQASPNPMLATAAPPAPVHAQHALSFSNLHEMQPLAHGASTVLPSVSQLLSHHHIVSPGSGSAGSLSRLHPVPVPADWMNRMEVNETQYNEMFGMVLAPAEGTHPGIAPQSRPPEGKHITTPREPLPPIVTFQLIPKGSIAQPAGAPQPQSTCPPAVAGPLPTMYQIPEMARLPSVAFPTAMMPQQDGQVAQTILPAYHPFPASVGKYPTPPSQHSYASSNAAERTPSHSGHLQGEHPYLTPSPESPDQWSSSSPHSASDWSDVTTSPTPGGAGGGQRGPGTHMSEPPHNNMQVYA

With `CO[C@H]1COC(=O)CC=C[C@H](C)[C@@H](OC)COC(=O)[C@H](Cc2ccccc2)NC(=O)CC=C[C@@H]1C`, the composite z-score in test [1] is -0.304; in test [2] it was 1.36; in test [3], -0.167; in test [4], -1.09; in test [5], -1.79; in [6] it was -0.806. Also, the composite z-score is -1.09 in [7], -0.463 in [9] and 0.0524 in test [10]. Moreover, in [8], the z-score is -1.01 (inactive).
On to `C[C@H]1NC(=O)[C@@H](C)NC(=O)[C@@]23C(=O)N[C@@H](Cc4ccccc4)C2[C@H](C)[C@@]2(C)O[C@H]2C3/C=C/C/C=C\CNC1=O` (stereo not given in full), for which the composite z-score was -0.372 in test [1]; -0.0794 in test [2]; -0.083 in test [3]; -0.167 in [4]; -0.269 in [5]; 0.631 in test [6]. Moreover, the values for the composite z-score in test [7], in test [9] and in test [10] were 0.812, -0.41 and -0.34, respectively. Moreover, the z-score in test [8] was 0.0028 (inactive).
Take `CCOC(=O)C1=C[C@@H](c2ccccc2)N(S(=O)(=O)c2ccc(C)cc2)[C@H]1c1ccc(F)cc1`: the composite z-score in [1] is -0.0809; in [2], 0.347; in test [3], -0.0317; in test [4] it was 0.493; in test [5], 1.6; in test [6] it was 0.871. Also, the composite z-score in [7] came to 0.949; in [9] it was 0.541; in test [10], 0.0139. Further, the z-score in [8] was -2.62 (inactive).
For `CC(=O)NCCCC[C@@H]1NC(=O)[C@@H]2C[C@H](C(=O)NCCCCCNC(=O)CS)[C@H](c3ccc(O)cc3)N2C1=O`, the composite z-score is 0.123 in test [1]; -0.383 in test [2]; -0.226 in [3]; -1.38 in test [4]; -0.83 in test [5]; 0.0942 in [6]. For the same molecule, the composite z-score in [7] is 1.15; in test [9] it was -0.735; in test [10], -0.388. Besides, the z-score in test [8] was -1.14 (inactive).
Consider `C=CC(=O)O[C@@H](Cc1ccccc1)[C@H]1C2C=CCCC=C2CN1Cc1cccc(Cl)c1` (stereo not given in full), for which the composite z-score was 0.32 in test [1]; -0.32 in [2]; -0.123 in test [3]; -0.682 in test [4]; -0.657 in [5]; -0.518 in [6]. Also, the composite z-score in [7] was -1.2; in test [9], -0.254; in test [10], 0.176. The z-score in test [8] was -1.44 (inactive).
Regarding `O=C(CS)NCCCCCNC(=O)[C@H]1C[C@H]2C(=O)N3CCC[C@H]3C(=O)N2[C@H]1c1ccc(O)cc1`, the composite z-score in test [1] was 0.305; in test [2] it was 0.0424; in test [3], -0.0363; in [4], -0.267; in test [5] it was -0.231; in test [6] it was 0.873. Moreover, the values for the composite z-score in test [7], in test [9] and in test [10] were 1.25, -0.339 and 0.0274, respectively. For the same molecule, the z-score in test [8] was 0.393 (inactive).
`C=CCN1C(=O)[C@]2(O[C@H](CCn3cc(CCO)nn3)[C@@H]([Si](C)(C)c3ccc(OC)cc3)[C@@H]2C)c2cc(NC(=O)c3ccc(OC)cc3)ccc21`: the composite z-score was 0.615 in test [1]; 0.473 in [2]; 0.0051 in test [3]; -0.0488 in [4]; 0.48 in [5]; 0.439 in [6]. The composite z-score in test [7] stood at 0.974; in test [9], 0.479; in test [10], 0.176. Also, the z-score in test [8] was -2.48 (inactive).
Consider `CCOC(=O)C1=CC[C@@H](c2ccccc2)N(S(=O)(=O)c2ccc(C)cc2)[C@H]1C`, for which the composite z-score is -0.386 in [1]; 1.09 in [2]; 0.0257 in test [3]; 1.11 in test [4]; 1.59 in [5]; 1.45 in [6]. Moreover, the composite z-score in test [7] is 1.12; in [9], 0.691; in [10], -0.0994. Moreover, the z-score in test [8] is -2.8 (inactive).
Take `NC(=O)NCC#Cc1ccc2c(c1)[C@]1(C(=O)N2)[C@H](C(N)=O)[C@H]2C(=O)O[C@H](c3ccccc3)[C@H](c3ccccc3)N2[C@@H]1c1ccccc1OCCO`: the composite z-score came to 0.163 in test [1]; 0.494 in [2]; 0.0143 in [3]; 0.0467 in test [4]; 0.335 in test [5]; 0.221 in test [6]. In addition, the composite z-score in [7] is -0.0706; in test [9], 0.597; in test [10] it was -0.0645. The z-score in test [8] was -0.317 (inactive).
Regarding `COCCOC(=O)N1C(=O)[C@@]2(c3cc(C#CCC(C(=O)OC)C(=O)OC)ccc31)[C@H](c1ccccc1OCCO)N1[C@H](c3ccccc3)[C@H](c3ccccc3)OC(=O)[C@H]1[C@@H]2C(=O)N1CCCCCCC1`, the composite z-score is 3.6 in test [1]; 0.618 in [2]; 0.486 in test [3]; 0.388 in test [4]; 0.966 in test [5]; 0.889 in test [6]. Moreover, the results for the composite z-score in test [7], in test [9] and in test [10] were 1.33, 2.9 and 2.32, respectively. In [8], the z-score is -0.0751 (inactive).
For the molecule `CCc1cccc(NC(=O)O[C@H]2[C@H](OC(=O)Nc3ccccc3)[C@@H](OC(=O)Nc3ccccc3)[C@@H](OC)O[C@@H]2CO)c1`, the composite z-score in test [1] is -0.0679; in test [2], 0.624; in test [3], 0.216; in test [4] it was 1.17; in [5], 1.08; in [6], 1.76. The composite z-score was 1.39 in test [7], 0.891 in [9] and -0.0831 in [10]. The z-score in [8] was 0.825 (inactive).
For `O=C(NCC(F)(F)F)[C@@H]1c2ccccc2C(=O)N(Cc2ccccc2Cl)[C@H]1c1ccc(CO)cc1`, the composite z-score in test [1] is 1.39; in test [2] it was -0.338; in [3], -0.0964; in [4] it was -0.601; in test [5], -1.37; in test [6] it was -0.341. In addition, the composite z-score in test [7] is 1.39; in [9], 0.214; in [10] it was -0.47. In addition, in test [8], the z-score was -1.3 (inactive).
As for `COCCCNC(=O)[C@@]1(c2ccc([N+](=O)[O-])cc2)CC(=O)N(C2CCCCC2)[C@@H]1c1ccc(CO)cc1`, the composite z-score in test [1] is -1.19; in [2], -0.655; in [3], -0.248; in test [4], 0.174; in test [5] it was -0.243; in test [6], 0.763. In addition, the composite z-score was 1.39 in [7], -0.604 in [9] and -0.859 in [10]. Further, the z-score in test [8] was -0.912 (inactive).
As to `CO[C@@H]1COC(=O)[C@H](C)NC(=O)CC=C[C@@H](C)[C@H](NS(=O)(=O)c2ccc(C)cc2)COC(=O)CC=C[C@@H]1C`, the composite z-score in test [1] is -0.402; in test [2], -0.0613; in test [3] it was -0.0891; in test [4], 0.117; in test [5], 0.156; in test [6] it was -0.32. The results for the composite z-score in test [7], in test [9] and in [10] were -0.144, -0.181 and -0.388, respectively. The z-score in [8] is -0.364 (inactive).
